In all, about 310,000 compounds went through this assay and about 14,000 (4.5%) showed an effect of 50% or more. The effect is printed as a negative number. Shown is part of a subset that was picked to be rich in strong results.
These compounds were tested against human ether-à-go-go-related gene (hERG) potassium channel (human, UniProt Q12809) (assay: primary screen, population patch clamp on CHO cells stably expressing hERG; higher = less effect of the substance).
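Further: peak tail current of the secondary pulse compared with the same well before compound.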

Chain of human ether-à-go-go-related gene (hERG) potassium channel (Q12809 whole entry, looked up): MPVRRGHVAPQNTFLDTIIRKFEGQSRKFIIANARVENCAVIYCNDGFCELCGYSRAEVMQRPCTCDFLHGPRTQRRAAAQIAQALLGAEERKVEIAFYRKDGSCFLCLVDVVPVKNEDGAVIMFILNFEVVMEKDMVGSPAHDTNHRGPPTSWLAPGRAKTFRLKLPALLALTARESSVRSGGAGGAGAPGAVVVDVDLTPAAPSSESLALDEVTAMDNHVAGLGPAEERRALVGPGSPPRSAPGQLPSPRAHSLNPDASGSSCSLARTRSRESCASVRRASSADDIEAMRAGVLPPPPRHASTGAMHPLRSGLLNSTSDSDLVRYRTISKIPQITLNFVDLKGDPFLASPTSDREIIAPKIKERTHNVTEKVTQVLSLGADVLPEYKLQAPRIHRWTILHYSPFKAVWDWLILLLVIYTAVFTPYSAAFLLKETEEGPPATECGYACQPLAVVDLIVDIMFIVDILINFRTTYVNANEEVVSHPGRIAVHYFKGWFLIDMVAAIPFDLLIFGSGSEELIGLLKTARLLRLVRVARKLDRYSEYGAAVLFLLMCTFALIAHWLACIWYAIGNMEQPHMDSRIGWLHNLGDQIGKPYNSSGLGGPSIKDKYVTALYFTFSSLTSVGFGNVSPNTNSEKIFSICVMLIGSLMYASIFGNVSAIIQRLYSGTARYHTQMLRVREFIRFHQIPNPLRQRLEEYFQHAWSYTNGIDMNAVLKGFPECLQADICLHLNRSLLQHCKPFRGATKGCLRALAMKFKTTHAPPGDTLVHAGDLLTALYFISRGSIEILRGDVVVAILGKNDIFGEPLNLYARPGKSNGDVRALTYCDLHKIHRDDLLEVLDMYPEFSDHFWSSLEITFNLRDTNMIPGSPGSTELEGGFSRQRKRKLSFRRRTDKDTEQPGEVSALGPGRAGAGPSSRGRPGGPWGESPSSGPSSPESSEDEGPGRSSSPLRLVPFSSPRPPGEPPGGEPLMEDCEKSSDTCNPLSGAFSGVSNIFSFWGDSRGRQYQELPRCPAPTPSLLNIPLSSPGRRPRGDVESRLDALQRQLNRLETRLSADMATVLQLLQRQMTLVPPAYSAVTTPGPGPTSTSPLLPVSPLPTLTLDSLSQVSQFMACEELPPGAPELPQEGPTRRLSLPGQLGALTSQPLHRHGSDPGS

| Compound | hERG current change (%, negative = inhibition) at 10uM [%] |
| --- | --- |
| Cc1ccccc1C(=O)Nc1ccc2nc3n(c(=O)c2c1)CCC3 | -9.1 |
| Cc1csc(=O)n1CC(=O)OCC(=O)Nc1cc(Cl)ccc1[N+](=O)[O-] | -17.8 |
| Cc1ccc(CN2CCN(Cc3c(C)nn(C(C)C)c3C)CC2CCO)o1 (stereo not drawn) | -7.24 |
| COc1ccc(CC(C)N2CCN(c3ccccc3OC)CC2)cc1OC (stereo not drawn) | -62.1 |
| CCCOc1ccc(C(=O)N2CCN(Cc3ccc4c(c3)OCO4)CC2)cc1 | -67.7 |
| CCc1noc(C)c1C(=O)Nc1ccc(S(=O)(=O)N2CCCCC2)cc1 | -7.54 |
| COC(=O)c1ccccc1NC1=C/C(=N\S(=O)(=O)c2ccc(C(=O)O)cc2)c2ccccc2C1=O | -15.5 |
| CCN(CC)Cc1c(O)ccc2c(=O)c(-c3ccc(Cl)cc3)coc12 | -58.4 |
| COc1cccc(-c2cccc(NC(=O)C3CCN(Cc4ccc(CO)o4)CC3)c2)c1 | -32.5 |
| O=C(CC1C(=O)NCCN1Cc1ccc(Cl)c(F)c1)NCCc1cccnc1 (stereo not drawn) | -12.7 |
| Cc1cc(CSc2nc(C)cc(=O)[nH]2)c2ncccc2c1 | -3.07 |
| CN=CC1=C(O)c2ccccc2C1=O | 14.7 |
| CCCN1CCC(=O)N([C@H](COc2ccccc2)Cc2ccccc2)CC1 | -68.1 |
| CCOc1ccc(N2C=Nc3ccc(OCC)cc3C2)cc1 | -63.9 |
| Cc1cc(C)cc(NC(=O)CSc2ccc(-c3cccs3)nn2)c1 | -52.2 |
| CCCc1ccc2oc(C(=O)N(C)Cc3nccs3)c(C)c2c1 | -48.3 |
| CCOc1ccccc1Cn1c(=O)sc2ccccc21 | 7.43 |
| O=C1CCN(Cc2ccc(Cl)cc2)N1 | 10.8 |
| COc1ccc(C2C(C#N)=C(N)OC3=C2C(=O)CCC3)cc1Cn1nc(C)c([N+](=O)[O-])c1C (stereo not drawn) | -13.3 |
| CCCCN(C)C(=O)c1ccc2c(c1)S(=O)(=O)c1ccccc1C2=O | -24.4 |
| COc1ccc(N2CC(C(=O)N/N=C/c3ccc(C)cc3)CC2=O)cc1 (stereo not drawn) | -18.8 |
| CN(C)c1nc2n(c(=O)n1)CCO2 | 20.3 |
| COc1ncnc(-c2ccccc2)c1-c1ccccc1 | 1.86 |
| CCCCn1c(CCNC(=O)c2cccs2)nc2ccccc21 | -33.2 |

| Compound | hERG current change (%, negative = inhibition) at 10uM [%] |
| --- | --- |
| CCCOc1ccc(N2CC(C(=O)Nc3ccccc3C(=O)NC)CC2=O)cc1 (stereo not drawn) | -71.8 |
| COc1ccc(NCc2nnc(SCCN3CCCCC3)n2-c2ccc(C)cc2)cc1 | -66.7 |
| COc1ccc(F)cc1CN1CCN(CC(=O)N2CCc3ccccc32)CC1 | -48.1 |
| S=C(NC1CC1)N1CCN(c2ccc(Cl)cc2)CC1 | 1.76 |
| O=C(c1cc2nc(-c3ccccc3)cc(-c3ccccc3)n2n1)N1CCC2(CC1)OCCO2 | -49.4 |
| Cc1ccc(-c2nc(CS(=O)CC(=O)NCCN3CCCC3)c(C)o2)cc1 (stereo not drawn) | -5.74 |
| Cc1ccc2oc3nc(C)c(C(=O)Nc4cccc(C(F)(F)F)c4)cc3c(=O)c2c1 | 6.48 |
| CCCNC(=O)C1(CC2CC(c3ccccc3)=NO2)CCN(C(=O)CCCCCBr)CC1 (stereo not drawn) | -50 |
| COc1ccc(NC(=O)c2cc(-c3cc(C)cc(C)c3O)n[nH]2)cc1Cl | -4.52 |
| CC1CCC(CN2CCN=C2Nc2ccccc2)CC1 (stereo not drawn) | -14.7 |
| CCOC(=O)CN1C(=O)C(O)(CC(=O)c2cccc(OC)c2)c2ccccc21 (stereo not drawn) | 5.13 |
| Cc1ccc(Cl)cc1N1CCN(Cc2cc3c(cc2O)CCC3)CC1 | 4.92 |
| COc1cccc(CNC(=O)CCC2CCCN(C(=O)c3ccoc3C)C2)c1 (stereo not drawn) | 5.6 |
| CCCCOC(=O)CN1C(=O)c2ccc(C(=O)OCCCC)cc2C1=O | 4.54 |
| CC1=CC(C)[C@@H]2COC(c3ccc(O)cc3)[C@H]1C2C (stereo partly drawn) | 4.96 |
| Cc1cc(NC(=O)CSc2nc3ccccc3c(=O)n2CCCC(=O)NCc2ccccc2)n[nH]1 | -8.72 |
| CC(=O)Nc1ccc(OCC(O)CN2CCN(c3cc(Cl)ccc3C)CC2)cc1 (stereo not drawn) | -30.8 |
| Cc1ccc2c(c1)c1c(n2CC(O)CN2CCC(C)CC2)CCCC1 (stereo not drawn) | -58.1 |
| CCOc1ccc2nc(N(CCCN(C)C)C(=O)c3ccc(S(=O)(=O)N4CCCC4)cc3)sc2c1.Cl | -70.4 |
| COc1ccc(CN2CCN(C3CCSCC3)CC2CCO)c(C)c1C (stereo not drawn) | -51.1 |
| CC(Sc1nc(N)cc(=O)[nH]1)C(=O)Nc1sc2c(c1C#N)CCCC2 (stereo not drawn) | 1.55 |
| CC(=O)Nc1cccc(NC(=O)c2ccco2)c1 | -4.69 |
| COCCCNC(=O)C(=O)N/N=C/c1ccc(OCC(=O)Nc2cccc(Cl)c2C)c(OC)c1 | -0.6 |
| CC(=O)c1cccc(Nc2cc(C)nc3c(C)cc(C)cc23)c1.Cl | -56.1 |

| Compound | hERG current change (%, negative = inhibition) at 10uM [%] |
| --- | --- |
| OCCSc1nc2ccccc2n1CCOc1ccccc1 | 4.02 |
| CN1CCN(/C=C2\SC(=S)NC2=O)CC1 | 11.6 |
| COc1ccccc1C(=O)C1CCCN(Cc2cn[nH]c2C2CCCCC2)C1 (stereo not drawn) | -31.5 |
| Cc1cc(C)c[n+](CC(=O)c2ccccc2)c1.[Br-] | 22.8 |
| COc1ccc(S(=O)(=O)N2CCCN(CCC(=O)Nc3cccc(C(F)(F)F)c3)CC2)cc1 | -69.6 |
| CCOCCCNC(=O)COc1ccc(OC)cc1 | 13.2 |
| CCC(CC)C(=O)Nc1ccncc1 | 23.9 |
| CC(C)CCN1CCN(Cc2ccsc2)CC1CCO (stereo not drawn) | -6.33 |
| COc1ccc(-c2n[nH]c3c2C(c2ccc(OC)c(OC)c2)N(c2ccccc2)C3=O)cc1 (stereo not drawn) | 3.73 |
| COCCNC(=O)/C(=C/c1ccccc1Cl)c1ccccc1 | -0.406 |
| Cc1ccc(S(=O)(=O)Nc2cccc(C(=O)NCCN3CCOCC3)c2)cc1F | -1.9 |
| O=C(Nn1c(-c2ccccc2)nc2ccccc2c1=O)c1ccc([N+](=O)[O-])cc1 | -15.4 |
| N=c1c(S(=O)(=O)c2ccccc2)cc2c(=O)n3ccccc3nc2n1CC1CCCO1 (stereo not drawn) | -34 |
| CCOC(=O)c1[nH]c2c(c1C)C(=O)CC(c1ccc(OC)c(OC)c1)C2 (stereo not drawn) | -9.84 |
| CNC(=O)CSc1nnc(-c2ccco2)n1-c1ccc(C)cc1 | -49.5 |
| Cc1cc(/C=C(\C#N)C(=O)Nc2ccccc2)c(C)n1-c1cccnc1 | 8.27 |
| Cl.Oc1cccc(Nc2nc(-c3ccccc3Cl)nc3ccccc23)c1 | 7.09 |
| O=C(CCNS(=O)(=O)c1ccc(Cl)cc1)OCC(=O)N1CCN(C(=O)c2ccco2)CC1 | -47.4 |
| COc1ccc(CC(=O)Nc2sc3c(c2C#N)CC(C)(C)NC3(C)C)cc1OC | -3.63 |
| Cc1cnc(C(=O)NC2CC(C)(C)Cc3c2cnn3-c2ccccc2)cn1 (stereo not drawn) | -39 |
| COC(CNC(=O)CNC(=S)N(CCCN1CCOCC1)Cc1cccs1)OC | 6.42 |
| CCCNC(=O)c1onc(CSc2ccc(Cl)cc2)c1C(=O)NCC1CC1 | -8.67 |
| COc1cc(C2(c3ccc(O)c(OC)c3)C(=O)N(C)c3ccc(Br)cc32)ccc1O | -52.6 |
| O=C(CSc1ccccc1)N1CCN(C(=O)c2ccco2)CC1 | -10.1 |

| Compound | hERG current change (%, negative = inhibition) at 10uM [%] |
| --- | --- |
| COc1ccc(CN2CC3CC(C2)c2cccc(=O)n2C3)cc1OC (stereo not drawn) | -5.24 |
| COc1ccc2nc(N(Cc3ccccc3)C(=O)CCNC(C)=O)sc2c1 | -8.54 |
| O=C(N1CCOCCOc2ccccc2OCCOCC1)C(F)(F)F | 6.2 |
| Cc1ccc(C(=O)N(C)CCOc2ccccc2)cc1S(=O)(=O)N1CCOCC1 | -15.6 |
| O=C1C2=C(C(c3ccccc3)=NCCN2)C(c2cccc([N+](=O)[O-])c2)N1c1ccccc1 (stereo not drawn) | -21.3 |
| Cn1nc(C(C)(C)C)c([N+](=O)[O-])c1C(=O)N1CCOCC1 | 17.3 |
| CCc1ccc(N/C(=N/c2nc(C)cc(C)n2)NC(C)=O)cc1 | -67 |
| O=C(O)C(=O)O.OC(COC(c1ccc(F)cc1)c1ccc(F)cc1)CN1CCCC(C(F)(F)F)C1 (stereo not drawn) | 10.8 |
| Cc1noc(C)c1S(=O)(=O)N(CC(=O)N1CCn2c1nc1ccccc12)c1ccc(C(C)C)cc1 | -14.9 |
| COc1ccc(N2CCN(C(=O)c3ccc(Cl)c(S(=O)(=O)N4CCCC4)c3)CC2)cc1 | -31.6 |
| O=C(NCCc1ccccc1)C1CCN(Cc2ccccc2F)CC1.O=C(O)C(=O)O | 1.53 |
| COCc1ccc(C(=O)NC2CCCN(Cc3ccccc3F)C2)o1 (stereo not drawn) | 11.2 |
| O=C(Nc1ccccc1C(F)(F)F)N1CCN(c2ccc3nncn3n2)CC1 | -1.32 |
| COc1ccc(Nc2ncnc3ccccc23)c(OC)c1.Cl | -10.2 |
| Cc1ccc(-n2c3c(cc(C(=O)NCc4ccco4)c2=O)C(=O)CC(C)(C)C3)cc1 | -6.38 |
| CN(C)CCCN(C(=O)c1cccs1)c1nc(-c2ccccc2)cs1 | -72.8 |
| CC1(C)CC2CC(C)(CN2C(=O)COC(=O)CNC(=O)c2ccc(Cl)c(Cl)c2)C1 (stereo not drawn) | -20.9 |
| CCOc1ccc(S(=O)(=O)N2CCN(C(=O)c3ccc(-n4cncn4)c([N+](=O)[O-])c3)CC2)cc1 | -71.5 |
| Cc1ccc(S(=O)(=O)c2cc3c(=O)n4ccccc4nc3n(CC3CCCO3)c2=N)cc1C (stereo not drawn) | -50.8 |
| CCCCNC(=O)c1ccc2c(c1)ncn2C1CCCC1 | -16.7 |
| Nc1nnnn1/N=C/c1ccccc1OCc1ccccc1 | 19 |

Source: paper PMC4336329 (PLoS ONE, 2015)
